MRP1 act: MRP-1 activation; actives 0.61% (n = 140,000); H69AR cells + doxorubicin, viability rescue, CellTiter-Glo; viability increase, % at 10 µM;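 active means viability gain under doxorubicin at or above a set limit, the compound median plus 3 SD, cut at about 4.7% in these data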;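 further: MRP-1 overexpressing cells given doxorubicin 25 µM after compound pretreatment; 18-22 h compound pretreatment then 72 h with doxorubicin before readout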
MRP reversal: reverses drug resistance mediated by MRP | actives 0.04% (n = 85,000) | differential viability (reversal), % at 10 µM | AID 602 | H69AR cells + 2 uM doxorubicin, CellTiter-Glo, 72 h;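 active means viability drop by adding the cancer drug above about 55%, with treated viability meeting a 40% cutoff, limit read from the data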;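 further: larger differential means the compound sensitizes cells more to doxorubicin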
sEH activator: soluble epoxide hydrolase (human) activation; P34913; purified human sEH enzymatic activity, activator screen; activation, % at 2 µM; actives 0.04% (n = 91,000); AID 717; in the data active means activation above about 37%
Target sequence (P34913 whole entry, looked up): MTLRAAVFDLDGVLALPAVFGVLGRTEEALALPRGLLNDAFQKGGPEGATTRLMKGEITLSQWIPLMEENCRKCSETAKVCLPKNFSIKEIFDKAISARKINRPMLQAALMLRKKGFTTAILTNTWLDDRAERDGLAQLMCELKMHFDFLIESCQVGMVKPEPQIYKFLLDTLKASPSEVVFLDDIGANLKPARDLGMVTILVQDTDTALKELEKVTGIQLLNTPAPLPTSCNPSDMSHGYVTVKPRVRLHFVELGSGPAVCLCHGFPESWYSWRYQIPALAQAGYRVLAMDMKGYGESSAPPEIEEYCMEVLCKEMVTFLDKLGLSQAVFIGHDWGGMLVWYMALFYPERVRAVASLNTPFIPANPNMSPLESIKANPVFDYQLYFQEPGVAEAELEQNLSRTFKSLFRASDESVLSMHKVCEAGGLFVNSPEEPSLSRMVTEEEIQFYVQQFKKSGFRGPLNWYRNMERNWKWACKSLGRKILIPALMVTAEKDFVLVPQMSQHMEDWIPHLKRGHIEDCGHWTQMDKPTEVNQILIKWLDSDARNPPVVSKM
sEH inh: inhibitors of human soluble epoxide hydrolase. recombinant human sEH enzymatic activity assay. P34913. actives 0.34% (n = 91,000). inhibition, % at 2 µM; in the data active means inhibition above about 80%
Phagocytosis inh: blocks phagocytosis by macrophages; J774A.1 macrophage IgG-bead phagocytosis, imaging; inhibition, % at 5 µM; actives 0.07% (n = 110,000);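 active means inhibition above the mean of the plate negative controls plus 5 SD, cut at about 13% in these data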;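 further: phagocytic index as fraction of beads internalized from green versus red external bead signal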
SDO1 yeast rescue: restores growth of sdo1-depleted yeast. S. cerevisiae sdo1-depleted JHY4D growth rescue, OD600 30 h; stronger effect = higher value; pdr5 snq2 efflux-pump mutant strain. z-score at 10 µM. actives 0.21% (n = 140,000). AID 817;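 active means z-score above 3 at both the 24 hr and the 30 hr optical density reads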
sdo1 rescue conf: SDO1-depleted yeast growth rescue confirmation | shares compounds with SDO1 yeast rescue | S. cerevisiae JHY4D (SDO1-depleted) growth rescue, OD600, 30 h; stronger effect = higher value; efflux-deficient strain, SNQ2 and PDR5 mutated | OD recovery (concentration not given with the values) | actives 44% (n = 440) | AID 949;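 active means yeast growth recovered at 30 hours, either rising with dose fitted slope above 0.001 or with average optical density gain above 0.07, some results past the limit were not filed as active; inactive means growth falling with dose or no effect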
Numbers stand for hits; 0 = inactive; - = no result given. Shown are actives, neighbours in structure and some others; about 1% of the full set was active somewhere.

SMILES	MRP1 act	MRP reversal	sEH activator	sEH inh	Phagocytosis inh	SDO1 yeast rescue	sdo1 rescue conf
CC(C)n1nnnc1SCC(=O)c1ccc2c(c1)OCCO2	0	0	0	0	-	0	-
CCOC(=O)c1c(NC(=O)CSc2nncs2)sc(C)c1-c1ccccc1	0	-	-	-	0	0	-
Cc1cccc(NC(=O)C2(c3ccc([N+](=O)[O-])cc3)CCCC2)c1	0	-	0	0	-	6.45	0
NC1=NC(=O)/C(=C/c2c(OS(=O)(=O)c3ccc(Cl)cc3)ccc3ccccc23)S1	0	-	-	-	0	0	-
Cc1ncoc1C(=O)Nc1cccc(Cl)c1C	0	0	0	0	0	0	-
CCOc1ccc(C2c3c(oc4ccccc4c3=O)C(=O)N2CCCN2CCOCC2)cc1OCC (stereo unspecified)	0	0	-	-	0	0	0
CCN(CC)c1ccc2cc(C(=O)Nc3ccc(-n4cnnn4)c(OC)c3)c(=O)oc2c1	-	0	-	-	0	-	-
Cc1cccc(NC(=O)CC2SC(=O)N(c3ccccc3)C2=O)c1 (stereo unspecified)	8.9	0	0	0	0	0	-
CCc1nnc(NC(=O)CCC(=O)N2CCN(CCc3ccccc3)CC2)s1	0	0	-	-	0	0	-
CC1CCN(Cc2nnnn2-c2cccc([N+](=O)[O-])c2)CC1	0	-	-	-	0	0	-
Nc1cc(-c2ccc(Br)cc2)[nH]n1	0	-	-	-	0	5.4	0.0956
N=c1c2c3c(sc2ncn1CCN1CCOCC1)CCCCC3	0	0	0	0	0	11.4	0
CCCCn1c(C)nc2c(=O)n(C)c(=O)[nH]c21	0	0	0	0	0	0	0.0739
CC1(C)Cc2cccc(OCC(=O)Nc3cccnc3Cl)c2O1	0	0	0	0	0	0	-
Cc1ccc(NC(=O)CC2SC(=O)N(c3ccccc3)C2=O)cc1 (stereo unspecified)	0	0	0	0	-	0	-
Cn1c2c(c(=O)n(C)c1=O)C(c1ccccc1OC(F)F)C1=C(CCCC1=O)N2 (stereo unspecified)	0	0	0	0	-	0	-
CCN1C(=O)C(O)(CC(=O)c2ccc(-n3cccc3)cc2)c2ccccc21 (stereo unspecified)	0	0	-	-	-	3	0.1
CC(=O)c1ccc(N2CCN(c3ncc(C(F)(F)F)cc3Cl)CC2)cc1	0	0	0	0	-	0	-
COc1ccc(C2c3c(oc4ccccc4c3=O)C(=O)N2CCCN2CCOCC2)cc1 (stereo unspecified)	-	0	0	0	-	-	-
COCc1nc2ccccc2n1CCOc1ccccc1OC	0	0	0	0	0	0	-
CC(OC(=O)c1c2c(nc3ccccc13)/C(=C\c1ccc3c(c1)OCO3)CCC2)C(=O)Nc1ccc(S(N)(=O)=O)cc1 (stereo unspecified)	0	-	-	-	0	0	0.0846
Cc1cc(C)n(CCc2nc(-c3ccc(-c4ccccc4)cc3)cs2)n1	7.3	-	-	-	0	0	-
CSCCC(NS(=O)(=O)c1ccc2ccccc2c1)C(=O)OCC(=O)c1ccc(C(C)C)cc1 (stereo unspecified)	0	-	-	-	0	0	-
COC(C(=O)Nc1ccc(S(=O)(=O)Nc2ccc(F)cc2)cc1)c1ccccc1 (stereo unspecified)	0	-	-	-	0	0	-
CCOC(=O)CN(Cc1sccc1C)C(=O)Nc1ccc(OCC)cc1	0	-	-	-	0	0	-
SMILES	MRP1 act	MRP reversal	sEH activator	sEH inh	Phagocytosis inh	SDO1 yeast rescue	sdo1 rescue conf
COc1ccc(CCN2C(=O)c3cccc4c(C(=O)N5CCCCC5)ccc(c34)C2=O)cc1OC	0	-	-	-	0	0	0
Cc1ccc(-c2ccc(=O)n(CC(=O)N3CCN(c4cc(Cl)ccc4C)CC3)n2)cc1	0	0	0	0	0	0	-
CCSc1ncc(Cl)c(C(=O)Nc2sc3c(c2C(=O)NCc2cccnc2)CCCC3)n1	0	-	0	0	-	0	0.072
COC(=O)c1c(-c2ccccc2)csc1NC(=O)CSc1ncnc2sc(C)c(C)c12	0	-	0	0	0	0	-
COC(=O)c1sccc1NC(=O)c1ccc(OC)c(OC)c1	0	0	0	0	0	0	0
O=C(Nc1ccc(Oc2ccccc2)cc1)c1cnc2n(c1=O)CCS2	6.0	0	0	0	0	0	-
O=C(Nc1ccc(Cl)c(C(F)(F)F)c1)NC1CC2CCCC(C1)N2C1CC1 (stereo unspecified)	-	0	0	0	-	-	-
O=C(Nc1ccc(S(=O)(=O)NCc2cccnc2)cc1)c1ccco1	0	0	0	0	0	0	0
COc1ccc(CNC(=O)C2CCC(CNS(=O)(=O)c3cccc4nsnc34)CC2)cc1 (stereo unspecified)	0	0	0	95.2	0	0	-
O=C(c1ccccc1)N1CCCC(C(=O)N2CCCCCC2)C1 (stereo unspecified)	0	-	0	0	0	0	-

Bioassay records from PubChem.
